Assay results from PubChem BioAssay.
Activity calls are given as the source filed them.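 How the source made its calls, unless noted: active means visually confirmed hit in the image check and inhibition above 20%; inconclusive means visually confirmed hit but inhibition not above 20%; inactive means no visual hit in the image check.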

What was measured:
[1] = inhibitors of TNFa-induced NFkB p65 translocation, primary screen, imaging, HUVEC, MLSMR starter and 10KST1 sets (AID 438;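 active means inhibition above 20% together with a positive visual image hit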;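 further: compound added about 3h40 before a 20 min TNFalpha stimulation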;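 on inhibition: signal is the nuclear over cytoplasmic p65 intensity ratio per well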); settings: HUVEC TNFa-induced p65 nuclear translocation; cell count: measured here: nuclei count (cytotoxicity indicator), at 2.08 µM; inhibition: at 2 µM, stronger effect = higher value, 0% TNFa-plus-vehicle, 100% no-TNFa wells
[2] = inhibitors of mutant huntingtin aggregation, primary screen, imaging, exon1htt(103Q)mCFP cells, high-content imaging (AID 483;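 active means visual image review flags a hit and inhibition of aggregation exceeds 20%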;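 further: compound exposure lasted 3 days before fixation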;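 on nuclei count: percent of the per-plate median nuclei count of sample wells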); settings: exon1htt(103Q)mCFP cell line, aggregate imaging, at 2 µM; inhibition of aggregation: stronger effect = higher value; nuclei count: measured here: cell count, toxicity
[3] = inhibitors of E-selectin induction by TNFa, primary screen, imaging, HUVEC, immunofluorescence, MLSMR starter and 10KST1 sets (AID 487); settings: HUVEC TNFalpha-induced E-selectin immunofluorescence imaging, at 2 µM; inhibition: stronger effect = higher value; nuclei count: measured here: cell number, toxicity;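 on inhibition: signal is fraction of cell area covered by stained E-selectin grains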;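 on nuclei count: 100% = median nuclei count of all wells on the same plate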
[4] = biological target: Voltage-gated potassium channel subunit beta-2 (Rattus norvegicus) (UniProt P62483); assay: KvBeta enzyme negative modulators, primary screen, biochemical, NADPH fluorescence (AID 622;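 active means fluorescence slope higher than the sample average by over 3 SD, cut at about -0.22 in these data, passing the limit was not always enough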;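 further: slope of raw intensity against log time taken from 70 to 1610 s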); settings: recombinant KvBeta, 4-cyanobenzaldehyde reduction, at 10 µM, stronger effect = higher value
[5] = biological target: Voltage-gated potassium channel subunit beta-2 (Rattus norvegicus) (UniProt P62483); assay: KvBeta positive modulators, primary screen, biochemical, NADPH fluorescence (AID 623;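 active means NADPH fluorescence slope more negative than the mean of all samples by about 3 SD, 99.7% confidence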;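 further: fluorescence intensity change per second fitted from 20 to 320 s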); settings: Recombinant KvBeta, NADPH fluorescence decrease slope, 10 min; at 10 µM; stronger effect = lower value
[6] = biological target: Alpha-2C adrenergic receptor (Homo sapiens) (UniProt P18825); assay: modulators of alpha2C/GIRK thallium flux, primary screen, cell-based, HEK293 alpha2C/GIRK1/2 (AID 624;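 active means fluorescence slope after compound addition differing from the mean of all screened samples at 99.7% confidence, in either direction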;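 further: slope of fluorescence ratio to pre-addition baseline per second over 15 to 24 s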); settings: thallium flux BTC fluorescence, at 10 µM, actives lie on both sides
[7] = inhibitors of Sendai virus-induced IRF3 signaling, primary screen, TLR/RLR signaling modifier project, cell-based, Sendai virus stimulus, luciferase, 10K MLSCN set (AID 602276;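 active means inhibition at or above 50% at 10 µM; inactive means inhibition below 50%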;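 further: firefly luciferase from ISG56 promoter only with Renilla not read in this screen; 0% = Sendai virus plus DMSO and 100% = medium plus DMSO without virus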); settings: HEK293 RL24 IRF3 luciferase reporter, at 10 µM, stronger effect = higher value
[8] = inhibitors of poly I:C-induced TLR3 signaling, primary screen, cell-based, poly I:C stimulus, luciferase, 10K MLSCN set (AID 602277;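 active means inhibition of the reporter signal at or above 50%; inactive means inhibition below 50%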); settings: HEK293-TLR3 RL24 IRF3 luciferase reporter, at 10 µM, stronger effect = higher value

Chain of Voltage-gated potassium channel subunit beta-2 (Rattus norvegicus) (P62483 whole entry, looked up): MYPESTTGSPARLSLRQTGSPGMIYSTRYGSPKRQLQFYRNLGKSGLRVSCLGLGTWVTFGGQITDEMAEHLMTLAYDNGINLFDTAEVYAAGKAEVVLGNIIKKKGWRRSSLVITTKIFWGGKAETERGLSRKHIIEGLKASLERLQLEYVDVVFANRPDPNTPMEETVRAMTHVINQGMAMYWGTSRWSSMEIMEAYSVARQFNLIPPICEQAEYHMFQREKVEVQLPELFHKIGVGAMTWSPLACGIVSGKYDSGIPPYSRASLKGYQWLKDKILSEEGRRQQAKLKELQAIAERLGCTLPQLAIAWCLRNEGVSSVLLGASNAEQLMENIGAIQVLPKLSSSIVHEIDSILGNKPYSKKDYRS
Chain of Alpha-2C adrenergic receptor (Homo sapiens) (P18825 whole entry, looked up): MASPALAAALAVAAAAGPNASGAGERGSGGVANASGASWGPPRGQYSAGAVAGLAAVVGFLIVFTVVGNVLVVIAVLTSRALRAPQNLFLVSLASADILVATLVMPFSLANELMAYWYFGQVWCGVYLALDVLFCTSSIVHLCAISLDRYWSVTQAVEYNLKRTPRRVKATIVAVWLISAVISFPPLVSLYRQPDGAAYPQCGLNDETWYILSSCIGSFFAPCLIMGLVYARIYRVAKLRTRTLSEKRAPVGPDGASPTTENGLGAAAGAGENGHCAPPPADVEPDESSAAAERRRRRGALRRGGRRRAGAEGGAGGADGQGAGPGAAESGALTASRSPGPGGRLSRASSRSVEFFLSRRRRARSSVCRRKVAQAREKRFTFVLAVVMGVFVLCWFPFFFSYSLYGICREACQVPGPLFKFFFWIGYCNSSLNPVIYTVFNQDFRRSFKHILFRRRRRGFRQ

Compound	cell count [1]	inhibition [1]	inhibition of aggregation [2]	nuclei count [2]	inhibition [3]	nuclei count [3]	fluorescence slope [4]	NADPH fluorescence slope [5]	slope [6]	inhibition [7]	inhibition [8]
CCOc1ccc(C(C)=O)cc1COc1ccc(-n2cnnn2)cc1	407	-8.7% (inactive)	18.3% (inactive)	80.8%	25.1% (inactive)	132%	-0.617 (inactive)	-6.6e-05 (inactive)	0.00398 (inactive)	1.13% (inactive)	-2.41% (inactive)
Cc1ccc(NC(=O)c2ccccc2O)cc1	631	12.1% (inactive)	8% (inactive)	91.3%	-203% (inactive)	119%	-0.602 (inactive)	-5.6e-05 (inactive)	0.00651 (inactive)	-61.1% (inactive)	-73.1% (inactive)
CC1CCN(C(=O)CSc2nc3c(cnn3-c3ccccc3)c(=O)[nH]2)CC1	472	2.3% (inactive)	-5.6% (inactive)	102%	14.9% (inactive)	79.5%	-0.582 (inactive)	-2.5e-05 (inactive)	0.00596 (inactive)	10.9% (inactive)	28.1% (inactive)
CC1=C(C(=O)OCc2ccccc2)C(c2ccco2)n2ncnc2N1 (stereo not drawn)	811	-2.8% (inactive)	7% (inactive)	117%	-31.8% (inactive)	109%	-0.595 (inactive)	4.7e-06 (inactive)	0.00658 (inactive)	9.4% (inactive)	25.1% (inactive)
O=C(Nc1cccc(F)c1)C1C2C=CC3(CN(CCCN4CCOCC4)C(=O)C13)O2 (stereo not drawn)	661	-5.5% (inactive)	-27.1% (inactive)	118%	-75.2% (inactive)	116%	-0.548 (inactive)	-3.3e-05 (inactive)	0.00626 (inactive)	-14.3% (inactive)	12.3% (inactive)
O=C1c2ccccc2C(=O)N1CCC(=O)N1CCc2ccccc21	359	5.9% (inactive)	22.4% (inactive)	92.8%	-71.6% (inactive)	109%	-0.393 (inactive)	-2.1e-05 (inactive)	0.005 (inactive)	-1.4% (inactive)	-26.2% (inactive)
CCOc1ccc(NCc2nnc(SCC(=O)Nc3cc(C)on3)n2-c2ccccc2OC)cc1	325	-9.3% (inactive)	-6.4% (inactive)	101%	41.6% (inactive)	107%	-0.452 (inactive)	-2.8e-05 (inactive)	0.00835 (inactive)	20.4% (inactive)	30.4% (inactive)
CC1CN(C(=O)c2scc3c2OCCO3)CC(C)O1 (stereo not drawn)	190	-5.4% (inactive)	0.7% (inactive)	75%	11.5% (inactive)	77%	-0.598 (inactive)	-1.6e-05 (inactive)	0.00693 (inactive)	17.3% (inactive)	20.4% (inactive)
COCCn1c(COc2ccc(Cl)cc2)nnc1SCC(N)=O	424	3.4% (inactive)	7.6% (inactive)	93.8%	-31.9% (inactive)	119%	-0.586 (inactive)	-6e-05 (inactive)	0.00579 (inactive)	18.2% (inactive)	25.2% (inactive)
Cc1ccccc1Cn1nc(C)c(NC(=O)c2noc3c2CCc2ccccc2-3)c1C	720	2.9% (inactive)	4.7% (inactive)	78.3%	-88.7% (inactive)	108%	-0.588 (inactive)	4e-06 (inactive)	0.00754 (inactive)	8.23% (inactive)	0.0552% (inactive)
CCN(CC)CCN1C(=O)c2oc3ccc(F)cc3c(=O)c2C1c1ccncc1 (stereo not drawn)	598	-12.9% (inactive)	-2.9% (inactive)	102%	-5.7% (inactive)	111%	-0.536 (inactive)	-4.3e-05 (inactive)	0.00733 (inactive)	15.9% (inactive)	44.8% (inactive)
COC(=O)CNc1nc(C2CC2)nc2c1nnn2Cc1ccccc1Cl	459	8.3% (inactive)	-0.3% (inactive)	83.5%	16.5% (inactive)	97.5%	-0.479 (inactive)	-0.000128 (inactive)	0.00514 (inactive)	18.2% (inactive)	17.8% (inactive)
Cc1ccccc1NC(=O)NCCCN1CCN(C2CCCCC2)CC1	411	-1.8% (inactive)	8.9% (inactive)	81.8%	-119% (inactive)	108%	-0.61 (inactive)	2.5e-06 (inactive)	0.00551 (inactive)	3.03% (inactive)	13% (inactive)
COc1ccc(OC)c(NC(=O)CCN2CCC(C)CC2)c1	446	-6.2% (inactive)	15.7% (inactive)	101%	-120% (inactive)	220%	-0.59 (inactive)	-3.6e-05 (inactive)	0.00565 (inactive)	-15.8% (inactive)	-0.553% (inactive)
COc1ccc(-c2noc(CCCC(=O)O)n2)cc1	696	-7.8% (inactive)	-3.1% (inactive)	125%	-54.3% (inactive)	107%	-0.341 (inactive)	1.2e-05 (inactive)	0.00595 (inactive)	35% (inactive)	86.3% (active)
CC(=O)N1CCN(c2ccc(N=Cc3c(O)n(Cc4ccccc4)c(=O)[nH]c3=O)cc2)CC1	344	6.8% (inactive)	-13.5% (inactive)	102%	-9.7% (inactive)	105%	-0.525 (inactive)	1.9e-05 (inactive)	0.00469 (inactive)	14.1% (inactive)	22.9% (inactive)
Cc1ccc(N2C(=O)c3oc4ccccc4c(=O)c3C2c2cccc(O)c2)nc1 (stereo not drawn)	752	6.1% (inactive)	-1.9% (inactive)	64.5%	-6.3% (inactive)	66.8%	-0.589 (inactive)	-3.8e-06 (inactive)	0.00643 (inactive)	11% (inactive)	14.6% (inactive)
CCn1c(SCc2cccc(C(F)(F)F)c2)nnc1-c1ccco1	616	4.8% (inactive)	4.5% (inactive)	94.1%	-15.2% (inactive)	104%	-0.414 (inactive)	-3.6e-05 (inactive)	0.00568 (inactive)	13.2% (inactive)	3.48% (inactive)
Cc1ccc(CCNC(=O)C2CCN(S(=O)(=O)c3c(C)nn(C)c3C)CC2)cc1	621	6.1% (inactive)	-21.9% (inactive)	105%	-8.4% (inactive)	116%	-0.618 (inactive)	-5.1e-06 (inactive)	0.00762 (inactive)	-5.1% (inactive)	6.19% (inactive)
Cc1cc(C)c(C)c(OCC(=O)NCC2CCCO2)c1 (stereo not drawn)	371	-13.5% (inactive)	-15% (inactive)	97.1%	-65.1% (inactive)	110%	-0.521 (inactive)	-3.4e-05 (inactive)	0.0063 (inactive)	-5.32% (inactive)	21% (inactive)
CCOc1cc(C(=O)N2CCN=C2SC)cc(OCC)c1OCC	227	-4.9% (inactive)	-39.5% (inactive)	109%	-24.8% (inactive)	108%	-0.595 (inactive)	4.6e-06 (inactive)	0.00661 (inactive)	15.5% (inactive)	24.3% (inactive)
CCCn1c(=NC(C)=O)c(C#N)cc2c(=O)n3cccc(C)c3nc21	462	-0.9% (inactive)	0.6% (inactive)	99.9%	-35.4% (inactive)	131%	-0.0531 (inactive)	-1e-05 (inactive)	0.0086 (inactive)	-11.4% (inactive)	1.19% (inactive)
CC(=O)c1ccc(-c2nc3ccccc3n2C)o1	365	4.7% (inactive)	-13.2% (inactive)	105%	-11.8% (inactive)	108%	-0.0212 (active)	5.6e-07 (inactive)	0.00571 (inactive)	-22.8% (inactive)	-73.6% (inactive)
c1ccc(N2CCN(Cc3ccnc4ccccc34)CC2)cc1	424	5.4% (inactive)	10.4% (inactive)	83.9%	43.4% (inactive)	102%	-0.477 (inactive)	-3.9e-05 (inactive)	0.0043 (inactive)	-12.4% (inactive)	-22.2% (inactive)
CCCCn1cnc2c1c(=O)n(C)c(=O)n2C	797	-7.5% (inactive)	25.6% (inactive)	101%	-35.5% (inactive)	119%	-0.374 (inactive)	-1.9e-05 (inactive)	0.00541 (inactive)	-11.6% (inactive)	-3.57% (inactive)
CCOc1cc(/C=N/n2cnnc2)cc(Br)c1O	819	4.2% (inactive)	-15.3% (inactive)	100%	-30.9% (inactive)	124%	-0.381 (inactive)	-4.4e-06 (inactive)	0.00481 (inactive)	13.1% (inactive)	7.19% (inactive)
COc1ccc(Nc2nc(-c3sc(N)nc3C)cs2)cc1	661	-5.8% (inactive)	-10.7% (inactive)	116%	-75.8% (inactive)	118%	-0.376 (inactive)	-6.4e-05 (inactive)	0.0038 (inactive)	-13.1% (inactive)	-17.6% (inactive)
Cc1nnc(SCC(=O)N(C(C)C)C(C)C)nc1C	430	7% (inactive)	-8.2% (inactive)	101%	-106% (inactive)	115%	-0.599 (inactive)	-3.9e-05 (inactive)	0.00322 (inactive)	6.7% (inactive)	8.25% (inactive)
